Compounds with a hit are over-represented: about 3.5% of the library has one in this group of screens.
Pf apPOL block: Pf-apPOL DNA polymerase inhibition; Recombinant Pf-apPOL, molecular beacon fluorescence, 1.5 h; inhibition, % at 10 µM; actives 0.25% (n = 210,000); AID 1794808
mHTT CaM bind: inhibitors of human mutant huntingtin-calmodulin interaction; P42858; AlphaScreen His-mHTT/GST-CaM binding, luminescence; inhibition, % at 15 µM; actives 3.6% (n = 190,000); AID 1671202
Each line names hits and unclear results; the compound was inactive in the other large screens. Cut-off read from the data, not from the text of the source: active = inhibition above about 50%; inactive = the rest.

OC(CN1CCN(c2cccc(Cl)c2)CC1)c1ccc2c(c1)OCO2 (stereo unspecified)	none
COc1ccc(-c2c(Cc3ccccc3)[nH]n3c(=O)cc(-c4ccc([N+](=O)[O-])cc4)nc23)cc1	none
CCCCOc1ccc(C(=O)Nc2cccc(O)c2)cc1	none
Cc1nc2c(C(=O)NC(C)C)cnn2c(C)c1Cc1cccc(Cl)c1	mHTT CaM bind 70.0
C(=Nc1c(-c2ccccc2)nc2n1CCS2)c1ccccc1	mHTT CaM bind 59
O=C(CSc1ccc(-c2ccccn2)nn1)c1ccc([N+](=O)[O-])cc1	mHTT CaM bind 100
Nc1cc(S(=O)(=O)O)c(N)c2c1C(=O)c1ccccc1C2=O	none (no result: mHTT CaM bind)
O=C(CCC1CCCN(C(=O)Nc2cccc(F)c2)C1)NCc1ccc(F)cc1 (stereo unspecified)	none
COc1ccccc1CC(=O)N1CCCn2nc(-c3ccc(Cl)cc3)cc2C1	mHTT CaM bind 71
O=C1NC(=Nc2ccccc2)S/C1=C/c1cccc(O)c1	none
O=C(Nc1cccc(Cl)c1)c1ccc(SCCN2CCOCC2)nc1	none
Cc1cccc(CN2CCCn3nc(C(=O)NCc4ccccc4F)cc3C2=O)c1	none
CC(=O)c1cccc(NC(=O)Cn2cncc(C)c2=O)c1	none
COc1ccc(C=C2Oc3c(ccc4c3CN(Cc3ccccn3)CO4)C2=O)cc1OC	none
CCNC(=O)c1c(NC(=O)c2ccccc2)sc2c1CCCC2	none
CC(C)C(=O)OCCCN1C(=O)CCC12CCC(c1ccccc1)CC2 (stereo unspecified)	mHTT CaM bind 69.5
CCC(C(=O)N1CCc2c(c(-c3nnc(-c4ccccc4F)o3)nn2C)C1)c1ccccc1 (stereo unspecified)	mHTT CaM bind 52.8
O=C(COc1ccc(F)cc1)N1CCCC(COc2ccc(C(=O)N3CCCC3)cc2)C1 (stereo unspecified)	none
Cc1ccc(C)c(Oc2cc(NC(=O)CCCn3nc(C)c([N+](=O)[O-])c3C)cc([N+](=O)[O-])c2)c1	none
COC(=O)Nc1cccc(Cl)c1	none
O=C1c2sc3nnc(-c4ccccc4)c(=O)n3c2C(=O)N1Cc1ccccc1	none
O=C(Nc1ccccc1NC(=O)c1cccnc1)c1cccnc1	none
CCOc1ccc(Nc2cc(C)nc3ccc(Cl)cc23)cc1	none
O=C(O)C1CSC(c2ccc([N+](=O)[O-])s2)N1 (stereo unspecified)	mHTT CaM bind 56
CCn1cc2c3c(cccc31)CN(C(=O)Cc1cccc(F)c1)CC2	mHTT CaM bind 66
Cc1ccc(NC(=O)N2CC3CCCN3c3ccccc32)c(Cl)c1 (stereo unspecified)	mHTT CaM bind 76.5
Cc1ccnc(NS(=O)(=O)c2ccc(Cl)cc2)c1	none
O=C(CCCn1c(=O)c2sccc2n(Cc2ccccc2Cl)c1=O)NCc1ccco1	none
O=C(N/C(=C\c1ccc(Br)cc1)c1nc2ccccc2o1)c1ccco1	mHTT CaM bind 94
COc1ccc(CN2CCCC2c2cc(C(C)C)on2)c(OC)c1 (stereo unspecified)	none
CCN1C(=O)c2cccc3c(NC(=O)c4ccccc4[N+](=O)[O-])ccc1c23	none
O=C1C=CC(=NS(=O)(=O)c2cccc(C(=O)O)c2)C=C1	Pf apPOL block 59, mHTT CaM bind 58
COc1cccc(C2=NC3(CCNCC3)NC(c3cc(Br)ccc3O)C2)c1 (stereo unspecified)	none
Oc1ccc(Cl)cc1C1CC(c2ccc(Cl)cc2)=NC2(CCNCC2)N1 (stereo unspecified)	mHTT CaM bind 66.4
CC1CCC(NC(=O)C2c3ccccc3C(=O)N2Cc2ccccc2Cl)CC1 (stereo unspecified)	none
CS(=O)(=O)N1CCN(CCNC(=O)c2ccc3nc[nH]c3c2)CC1	none
O=C(Nc1ccc2oc(-c3ccccc3Br)nc2c1)c1ccccc1[N+](=O)[O-]	none
O=C(NCCCN1CCOCC1)C1CCCN(c2cnn(Cc3ccccc3)c(=O)c2)C1 (stereo unspecified)	none
COc1cc(Cl)c(C)cc1N1C(=O)CCC1(C)C(=O)NC1CCCC1 (stereo unspecified)	none
COCOCCn1cc(CN2CCS(=O)(=O)N(Cc3ccc(-c4ccc(F)nc4)cc3)C(C(C)C)C2=O)nn1 (stereo unspecified)	none
O=C(O)c1cccc(N=Cc2cc(Cl)cc([N+](=O)[O-])c2O)c1	none
CN1CCC2(CC1)N=C(c1cc(Cl)ccc1O)CC(c1ccccc1O)N2 (stereo unspecified)	none
O=C(COc1ccc(Cl)cc1)Nc1c2c(nn1-c1ccc(F)cc1)CS(=O)(=O)C2	none
COc1cc(NC(=O)N2CC3CCCN3c3ccccc32)cc(OC)c1 (stereo unspecified)	none
COc1ccc(C2/C=C\CN(C(=O)C3CCCCC3)CC(=O)N2Cc2ccc(F)cc2)cc1 (stereo unspecified)	none
C[C@H](c1ccccc1)N1C[C@H](COCc2ccccc2)Oc2cc(N3CC[C@H](O)C3)ccc2S1(=O)=O	mHTT CaM bind 72.0
Cc1cccc(CN2CCCCC2c2nc(-c3ccncc3)no2)c1 (stereo unspecified)	none
C=CCn1c(SCC(=O)O)nnc1-c1cccs1	mHTT CaM bind 50
COc1ccc(C2CC(c3cccc(Br)c3)Nc3ncnn32)c(OC)c1 (stereo unspecified)	none
COCOCCn1cc(CN2CCS(=O)(=O)N(Cc3ccc(-c4ccc(F)nc4)cc3)C(CC(C)C)C2=O)nn1 (stereo unspecified)	mHTT CaM bind 50.1
Cc1cccc(C2CC(c3ccc(Cl)cc3)Nc3nc(N)nn32)c1 (stereo unspecified)	mHTT CaM bind 56
Cc1ccc(C2CC(c3ccc(C)cc3C)=NN2C(=O)CN2CCOCC2)cc1 (stereo unspecified)	mHTT CaM bind 76
c1ccc(Cc2nc(N3CCOCC3)c3c4c(sc3n2)CCCC4)cc1	none
CC1CCCCN1Cc1c(F)cccc1F (stereo unspecified)	none
O=C(NCc1cccnc1)c1cn(-c2ccccc2Cl)nn1	none
O=[N+]([O-])c1cc2c(cc1CN1CCN(c3ccccc3)CC1)OCO2	none
O=C1CCCC2=C1C(c1ccco1)C1=C(N2)c2ccccc2C1=O (stereo unspecified)	none
Cc1cc(C)c(O)c(N=Cc2cc(Cl)cc([N+](=O)[O-])c2O)c1	none
COc1ccc(/C=C2/C(=O)N(c3cccc(Cl)c3)N=C2C)cc1Br	none
Nc1c(C(=O)NCCc2ccc(Cl)cc2)nnn1-c1cccc(C(F)(F)F)c1	none
COCCCNC(=O)c1cnn2c(C)c(Cc3cc(C)ccc3C)c(C)nc12	none
O=C(C1CCN(CC2CC=CCC2)CC1)N1CCCC1 (stereo unspecified)	none
O=C(Nc1ccccc1C(=O)O)c1cccc(C(=O)Nc2ccccc2C(=O)O)c1	mHTT CaM bind 70
O=C(CSc1ccc(-c2ccccn2)nn1)Nc1ccc(F)c(F)c1	mHTT CaM bind 99.4
CCOc1cc(/C=C2\SC(=N)NC2=O)ccc1OCc1ccc(F)cc1	mHTT CaM bind 60
COc1ccc(C(=O)/C=C(\C)Nc2ccc(C(=O)O)cc2)cc1	none
Brc1cccc(CNc2cc3c(cc2Br)OCCO3)c1	mHTT CaM bind 78
Cc1ccnc(Nc2nc(C)c(C(=O)N3CCC(C)CC3)s2)c1	none
Oc1c(Cl)cc(Cl)cc1C=Nc1cccc2cccnc12	mHTT CaM bind 55
Cc1ccnc(NC(c2ccncc2)c2ccc3ccc(C)nc3c2O)c1 (stereo unspecified)	mHTT CaM bind 90
O=C(c1ccc(N2CCCC2)nn1)N1CCN(c2ncccn2)CC1	none
O=C(O)c1ccc(Nc2nc(-c3cccnc3)cs2)cc1	none
O=C(CCc1cc2ccccc2[nH]c1=O)N1CCSCC1	mHTT CaM bind 100
O=[N+]([O-])c1cc(Cl)cc(C=Nc2ccc(F)cc2)c1O	none

Source: PubChem
